About 83,000 compounds went through this panel and 20% of them were active in at least one assay; those are over-represented in the sample as a whole.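 Single-dose data. Exposure time 48 hours. Values below 10 considered active.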 Values without a mark were called inactive. Activity calls are given as the source filed them.
Tests used:
Experiment in all cases: NCI-60 one-dose screen, 48 h (100 = growth as untreated, 0 = no growth, -100 = all killed)
Conditions in all cases: 10 µM unless noted
DU-145 prostate = tested on: DU-145 prostate
K-562 leukemia = tested on: K-562 leukemia
MALME-3M melanoma = tested on: MALME-3M melanoma
RXF 393 renal = tested on: RXF 393 renal
SF-268 CNS = tested on: SF-268 CNS
SF-295 CNS = tested on: SF-295 CNS
SF-539 CNS = tested on: SF-539 CNS
UACC-257 melanoma = tested on: UACC-257 melanoma
M14 melanoma = tested on: M14 melanoma
MDA-MB-231 breast = tested on: MDA-MB-231 breast

Row | SMILES | growth (DU-145 prostate) | growth (K-562 leukemia) | growth (MALME-3M melanoma) | growth (RXF 393 renal) | growth (SF-268 CNS) | growth (SF-295 CNS) | growth (SF-539 CNS) | growth (UACC-257 melanoma) | growth (M14 melanoma) | growth (MDA-MB-231 breast)
1 | C=C1CC[C@@H]2[C@]3(C)COC(c4cn[nH]c4-c4ccc(C)cc4)O[C@@H]3CC[C@@]2(C)[C@@H]1C/C=C1/C(=O)OCC1O (some centres not stated) | 37.2% | 2.59% (active) | -52.6% (active) | -31.7% (active) | 54.2% | 49.5% | -88.1% (active) | -0.178% (active) | -42.2% (active) | 
2 | Cc1c(C(=O)NNC(=O)c2ccc(Cl)cc2)nnn1-c1ccc(Cl)cc1 | 108% | 86.3% | 86.9% | 92.7% | 105% | 82.7% | 99.6% | 94.1% | 93.6% | 
3 | COc1cc(-c2ccc(/C=N/NC(=O)c3[nH]c4ccc(Br)cc4c3-c3ccccc3)o2)cc(OC)c1OC | 81.1% | 85.6% | 95.4% | 88.7% | 59% | 56.6% | -13.1% (active) | 92.1% | 74.9% | 
4 | O=C1Nc2ccc([N+](=O)[O-])cc2C1=Nc1ccccc1 | 114% |  | 100% | 143% | 98.9% | 90.7% | 91.8% | 134% |  | 95.3%
5 | CCOC(=O)C1=C(N)N(c2ccccc2)C2=C(C(=O)CC(C)(C)C2)C1c1ccc(Cl)cc1Cl (configuration not stated) | 46% | 13% | 27.9% | 21.2% | 52.1% | 23.6% | 33.3% | 35% | 41.3% | 
6 | C=C1CC[C@@H]2[C@]3(C)COC(c4cn(-c5ccccc5)nc4-c4cccc([N+](=O)[O-])c4)O[C@@H]3CC[C@@]2(C)[C@@H]1C/C=C1/C(=O)OC[C@H]1O (some centres not stated) | 44.3% | -12.7% (active) | -67.6% (active) | -84.2% (active) | 46% | -46.5% (active) | -96.4% (active) | -68% (active) | -51.2% (active) | 
7 | CCN(CC)C(=O)N/C(N)=N/c1nc2ccccc2s1 | 48.8% | 30.3% | 56.8% | 58.5% | 72.6% | 32.5% | 69.7% | 40.5% | 71.9% | 
8 | COc1ccc(/C=C2\C(=O)Nc3ccc(Cl)cc32)cc1OCc1ccccn1 | 57.5% | 51.6% | 38.2% | 2.03% (active) | 44% | 38.4% | -9.35% (active) | 72.6% | 52.8% | 
9 | CCN1CCN(Cc2ccc(C(=O)Nc3cccc(C#Cc4cccc5[nH]nc(N)c45)c3)cc2C(F)(F)F)CC1 | -41.8% (active) |  | -76.2% (active) | -87.6% (active) | -61.6% (active) | -87.1% (active) | -97.4% (active) | -89.3% (active) | -95.2% (active) | -90.8% (active)
10 | CSc1ccccc1NC(=O)c1ccc2nnn(/C(C#N)=C/c3ccccn3)c2c1 | -97.9% (active) | 1.03% (active) | -94.7% (active) | -98.8% (active) | 6.52% (active) | 2.24% (active) | -100% (active) | -89.8% (active) | -93.6% (active) | 
11 | Clc1cccc(Cl)c1/C=C/c1cc(/C=C/c2ccc(Br)cc2)c2ccccc2n1 | 110% | 99.5% | 91.8% | 83.4% | 110% | 99.2% | 95.7% | 105% | 101% | 
12 | Nc1cc2ccccc2c(=O)n1NC(=O)c1ccc(I)cc1 | 102% | 90.4% | 97.4% | 108% | 94.9% | 97.6% | 96.5% | 93.3% | 102% | 
13 | O=C(N/N=C/c1ccc(-c2ccc(O)cc2)s1)c1[nH]c2ccc(Br)cc2c1-c1ccccc1 | 30.1% | 2.31% (active) | -2.08% (active) | -29.5% (active) | 28.9% | 0.137% (active) | -57.2% (active) | 53.9% | 9.8% (active) | 
14 | COc1cc(CNC(=O)/C=C/c2ccc3c(c2)OCO3)ccc1OCc1cn(-c2cccc(C(F)(F)F)c2)nn1 | 30% | 24.7% | -11.9% (active) | -28.9% (active) | 39% | -20.7% (active) | -81.2% (active) | 18.1% | 4.8% (active) | 
15 | Cc1cc(C)cc(C(=O)Nc2cccc(-c3cn(-c4ccc(S(N)(=O)=O)cc4)nn3)c2)c1 | 72.1% | 19.1% | 20.4% | -26.1% (active) | 16.6% | -36.6% (active) | -84.3% (active) | 76.2% | 73.4% | 
16 | COc1ccc(NC(=O)Cn2c(/C=C/c3cccc([N+](=O)[O-])c3)nc3ccccc3c2=O)cc1 | 93.9% |  | 77% | -6.3% (active) | 71.6% | 79.2% | 7.2% (active) | 98.8% |  | 15.8%
17 | CCCCOc1ccc(NC(=O)c2sc3nc(C)ccc3c2N)cc1 | 46.4% | 9.87% (active) | 23.3% | -20.7% (active) | 29.8% | -54% (active) | -99.7% (active) | 54.1% | 59.9% | 
18 | CC1=C(C(=O)OC(C)C)C(c2cccc(O)c2)NC(=S)N1 (configuration not stated) | 104% | 83.2% | 92.7% | 110% | 109% | 96.8% | 94.7% | 92.8% | 109% | 
19 | Nc1n[nH]c2cccc(C#Cc3cccc(NC(=O)c4cccc(Cl)c4)c3)c12 | 55.8% |  | 46.4% | -14.7% (active) | 41.1% | 15.3% | 8.74% (active) | 48.5% |  | 9.79% (active)
20 | O=C1Nc2cc(Cl)ccc2/C1=C/c1cccc(OCc2ccccn2)c1 | 9.98% (active) | 4.79% (active) | 36.4% | -3.29% (active) | 13.1% | 13.6% | -48.2% (active) | 44.4% | -9.46% (active) | 
21 | N#Cc1c(-c2cccnc2)cc(-c2ccc3ccccc3c2)[nH]c1=O | 80.2% | 86.6% | 94.8% | 50.6% | 71.7% | 71.4% | 7.22% (active) | 105% | 116% | 
22 | COc1ccc(C(=O)Nc2n[nH]c(Nc3ccccc3)c2C#N)cc1 | 119% |  | 97.8% | 118% | 97.3% | 92.8% | 98.3% | 137% | 109% | 103%
23 | CSc1ccc(NC(=O)c2ccc3nnn(/C(C#N)=C/c4ccccn4)c3c2)cc1 | -97.9% (active) | -5.65% (active) | -94.6% (active) | -98.6% (active) | -3.01% (active) | -73.3% (active) | -99.3% (active) | -76.9% (active) | -89.7% (active) | 
24 | C(=C\c1cc(/C=C/c2ccccc2)c2ccccc2n1)/c1ccccc1 | 101% | 43.2% | 90.5% | 111% | 102% | 109% | 74.3% | 98.5% | 51.4% | 
25 | NS(=O)(=O)c1ccc(-n2cc(-c3cccc(NC(=O)c4cc(Cl)cc(Cl)c4)c3)nn2)cc1 | 74.6% |  | 77.6% | 87.9% | 43.1% | 75.6% | 70.1% | 83.2% | 52.4% | 54.1%
26 | CC1=C(C(=O)c2ccccc2)C(c2cccc3ccccc23)n2c(nc3ccccc32)N1 (configuration not stated) | 67.3% | 39.3% | 57.4% | 76.4% | 60.1% | 76.9% | 1.2% (active) | 84% | 73.5% | 
27 | NS(=O)(=O)c1ccc(-n2cc(-c3cccc(NC(=O)c4cc(C(F)(F)F)cc(C(F)(F)F)c4)c3)nn2)cc1 | 69.7% | 52.7% | 63.7% |  | 45.3% | 31.4% | 35.1% | 91.1% | 65% | 
28 | O=C1N/C(=N\c2nccs2)S/C1=C\C=C/c1ccccc1 | 49.1% |  | 42.6% | 88.6% | 39.2% | 21.9% | 13% | 8.23% (active) | -21% (active) | 51.6%
29 | CC(=O)Nc1ccc(-c2cn(-c3cccc(C(=O)Nc4ccc(N5CCN(C)CC5)cc4)c3)nn2)cn1 | 83.4% | 31.5% | 72% | 97% | 88.7% | 58.6% | 68.6% | 100% | 87% | 
